Several values for one entry are separate records, joined by “and”; a condition that tells them apart may be missing. Equal entries are not always repeated. In all, about 16,000 compounds went through this assay and about 4,000 (25%) were called active. About 26% were inconclusive and are not listed. Calls come from the whole dose curve; as a rule, active = well fitted curve in the direction sought with a large enough effect; inconclusive = small, poorly fitted or top-dose-only effect, or effect the other way; inactive = no such curve, though single readings can be large or run the other way. The list is a sample of the results.
These compounds were tested against Cytochrome P450 2C9 (Homo sapiens) (UniProt P11712) (assay: Cytochrome panel assay with activity outcomes). Details: recombinant CYP, pro-luciferin dealkylation, luminescence, p450-cyp2c9; series mostly up to 57.1 µM; activity, negative = inhibition: at the top concentration.
Chain of Cytochrome P450 2C9 (Homo sapiens) (P11712 whole entry, looked up): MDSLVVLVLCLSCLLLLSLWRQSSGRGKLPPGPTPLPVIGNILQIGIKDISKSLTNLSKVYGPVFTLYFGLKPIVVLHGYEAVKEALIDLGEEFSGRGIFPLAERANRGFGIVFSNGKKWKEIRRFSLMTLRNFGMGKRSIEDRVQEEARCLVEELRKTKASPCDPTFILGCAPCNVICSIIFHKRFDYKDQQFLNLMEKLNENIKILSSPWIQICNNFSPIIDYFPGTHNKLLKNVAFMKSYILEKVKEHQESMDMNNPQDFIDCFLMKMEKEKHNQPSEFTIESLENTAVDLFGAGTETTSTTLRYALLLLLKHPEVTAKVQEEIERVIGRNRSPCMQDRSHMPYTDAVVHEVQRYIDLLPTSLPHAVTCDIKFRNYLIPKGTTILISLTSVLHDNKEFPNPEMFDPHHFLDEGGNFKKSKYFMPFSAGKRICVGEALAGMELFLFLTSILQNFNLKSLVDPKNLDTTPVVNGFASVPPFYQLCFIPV
% is set by controls: 0 for no effect and ±100 for the full control effect.

| Structure (SMILES) | activity, negative = inhibition | AC50 |
| --- | --- | --- |
| CCOC(=O)CC(Nc1nc(N2CCOCC2)nc(N2CCOCC2)n1)c1ccccc1Cl (stereo not given) |  | 4.47 µM (active) |
| c1ccc2c(N3CCOCC3)nc(-c3ccoc3)nc2c1 | 11.8% [at 2.29 µM] (inactive) |  |
| CC(=O)N1CCC[C@@]2(CCN(c3ccncc3)C2)C1 | 0.551% (inactive) |  |
| O=c1cc(N2CCCCC2)c(-c2ccccc2)nn1Cc1ccccc1Cl |  | 20 µM (active) |
| O=C(Nc1cccc2[nH]ncc12)c1ccc(F)cc1 | -3.46% (inactive) |  |
| O=C(O)[C@@H](c1ccccc1)[C@@H](C(=O)O)c1ccccc1 | 0.327% [at 11.4 µM] (inactive) |  |
| COc1ccccc1NC(=O)CN1CCN(C2c3ccccc3-c3ccccc32)CC1 |  | 0.794 µM (active) |
| O=C(O)/C(=C\c1ccccc1)c1ccccc1 | -20.6% [at 11.4 µM] (inactive) |  |
| CCNc1ncc2nc(-c3cc(F)cc(F)c3)c(=O)n(C[C@H]3CCCO3)c2n1 | 5.57% (inactive) |  |
| CN=C(N)/N=C(\N)Nc1cc2ccccc2c2ccccc12 | -14.6% [at 11.4 µM] (inactive) |  |
| c1ccc(-c2ccc(N3CC4(CCNCC4)C3)cc2)cc1 | -19.5% (inactive) |  |
| COc1cccc2c(=O)c(C(=O)NCc3cccs3)c[nH]c12 |  | 6.31 µM (active) |
| CCNc1nc(Sc2ccc(C)cc2)cc(C(F)(F)F)n1 |  | 25.1 µM (active) |
| COc1ccccc1-c1nc(Nc2ccncc2)c2ccccc2n1 | -28.7% [at 2.29 µM] (inactive) |  |
| CC(=O)Nc1ccc(N2C(=O)CC(c3ccccc3)CC2=O)cc1 | -18% (inactive) |  |
| O=C1OCCC=C1[C@@H](O)CCc1ccccc1 | 5.4% [at 11.4 µM] (inactive) |  |
| Cc1cccc(NC(=O)C2(c3ccc([N+](=O)[O-])cc3)CCCC2)c1 |  | 20 µM (active) |
| O=S(=O)(Nc1nc(-c2sccc2Cl)cs1)c1cc(Cl)ccc1Cl |  | 0.631 µM (active) |
| CCOC(=O)c1cccc(C(=O)OCC)n1 | -2.66% (inactive) |  |
| O=c1oc(-c2ccco2)nc2c1cnn2-c1ccccc1 |  | 12.6 µM (active) |
| CCCCC(=O)Nc1ccc(C(=O)NNC(=O)CCc2ccccc2)cc1 | 7.05% (inactive) |  |
| CCN1CCc2c(sc(NC(=S)NC(=O)c3ccccc3)c2C#N)C1 | -29.2% (inactive) |  |

| Structure (SMILES) | activity, negative = inhibition | AC50 |
| --- | --- | --- |
| O=C(O)C1(Nc2ccc(Cl)cc2)CCCC1 | -21.4% [at 11.4 µM] (inactive) |  |
| N#C/C(=C\c1cccs1)C(=O)NCC1CCCO1 (stereo not given) | -24.7% (inactive) |  |
| CC(=O)c1ccc(OC(=O)C2c3ccccc3Oc3ccccc32)cc1 |  | 28.2 µM (active) |
| COc1ccccc1C(c1nnnn1C(C)(C)C)N1CCCc2ccccc21 (stereo not given) |  | 3.98 µM (active) |
| CCC[C@@H]1O[C@@H]2C[C@@H]3[C@H]4CCC5=CC(=O)C=C[C@@]5(C)[C@H]4[C@H](O)C[C@@]3(C)[C@@]2(C(=O)CO)O1 | -19% [at 25.6 µM] (inactive) |  |
| CC(C)NC(=O)N1CCC2(CC1)CCN(C(=O)c1cccc(F)c1)CC2 | 27.3% (inactive) |  |
| COc1ccc2[nH]cc(CCNc3ncnc4ccc(-c5ccc(C(=O)N(C)C)cc5)cc34)c2c1 |  | 0.251 µM (active) |
| COCOc1cc(OC)ccc1C(=O)/C=C\c1ccc2c(c1)OCO2 |  | 2.51 µM (active) |
| Cc1cc(OCCn2cc(/C(N)=N/O)c3ccccc32)ccc1Cl |  | 12.6 µM (active) |
| CCOC(=O)NC(=O)CSc1nc2ccc(OCC)cc2[nH]1 | -28.6% (inactive) |  |
| c1ccc2nc(-c3ccncc3)ccc2c1 |  | 5.01 µM (active) |
| Cn1cccc1C(=O)N1CCC2(CC1)CCN(c1ccccc1)CC2 | 10.5% (inactive) |  |
| CC(C)(C)c1ccc(O)c(CN(Cc2cc(C(C)(C)C)ccc2O)C2CCCCC2)c1 | -4.75% [at 11.4 µM] (inactive) |  |
| Cc1[nH]nc(Nc2ccccc2)c1[N+](=O)[O-] |  | 20 µM (active) |
| Cc1nc2cnc(Oc3ccccc3)nc2n(C)c1=O | -6.38% (inactive) |  |
| FC(F)(F)c1ccc(N2CCN(c3cc(-c4ccccc4)nc4ncnn34)CC2)nc1 |  | 2.24 µM (active) |
| CCC(=O)OCC(=O)[C@@]1(OC(=O)CC)[C@H](C)C[C@@H]2[C@H]3CCC4=CC(=O)C=C[C@]4(C)[C@]3(Cl)[C@@H](O)C[C@@]21C | -6.62% [at 25.6 µM] (inactive) |  |
| COc1ccc2[nH]cc(CCNc3nc(-c4ccccc4OC)nc4ccccc34)c2c1 | -1.54% [at 2.29 µM] (inactive) |  |
| COc1ccc(C[C@@H]2C(=O)N[C@H](C)C(=O)N(C)[C@@H]3Cc4ccc(cc4)Oc4cc(ccc4O)C[C@H](C(=O)N[C@@H](C)C(=O)N[C@H](C)C(=O)N2C)N(C)C3=O)cc1 | 3.77% [at 11.4 µM] (inactive) |  |
| O=C1O[C@@H]([C@H](O)[C@H](O)[C@H](O)CO)[C@@H](O)[C@@H]1O | -8.59% [at 11.4 µM] (inactive) |  |
| O=C(O)C[C@H](NC(=O)CP(=O)(O)O)C(=O)O.[NH-][C@@H]1CCCC[C@@H]1[NH-].[Pt] | -7.92% [at 11.4 µM] (inactive) |  |
| c1ccc(CCNc2ccccn2)nc1 | -7.63% [at 11.4 µM] (inactive) |  |

| Structure (SMILES) | activity, negative = inhibition | AC50 |
| --- | --- | --- |
| C[C@@H](c1ccccc1)N1C(=O)[C@H]2[C@H]3[C@H](O)[C@H](O)C/C(=N/OC[C@@H](O)COCc4ccco4)[C@H]3CC[C@@H]2C1=O | 10.7% [at 11.4 µM] (inactive) |  |
| O=C(O)CCSCc1ccccc1 | 24.2% [at 11.4 µM] (inactive) |  |
| COc1ccc(C(=O)NNC(=S)NC(=O)c2ccco2)cc1 |  | 7.08 µM (active) |
| CCSc1nnc(-c2ccc(Cl)cc2)c2ccccc12 |  | 2 µM (active) |
| CNc1ncncc1-c1ccccc1C | -4.77% [at 2.29 µM] (inactive) |  |
| NNC(=O)CNC(c1ccccc1)c1cc(Br)ccc1NC(=O)c1ccccc1Br (stereo not given) |  | 3.16 µM (active) |
| COC(=O)c1ccc(CSc2nc3cc(Cl)ccc3s2)o1 |  | 3.55 µM (active) |
| COc1ccc(CC(=O)O/N=C(\N)Cc2ccc(OC)cc2)cc1 | -27.8% (inactive) |  |
| COc1ccc(-c2nc3cnc(N4CCNCC4)nc3n(Cc3cccc(OC)c3)c2=O)cc1 |  | 25.1 µM (active) |
| O[C@H](CNc1ccccn1)c1ccccc1 | -4.96% [at 11.4 µM] (inactive) |  |
| Nc1nc(N)[n+]([O-])c(N)c1NCO | 6.07% [at 11.4 µM] (inactive) |  |
| O=C(Nc1cccc(F)c1)N1CCCC2(CCN(C(=O)c3cnccn3)CC2)C1 | -11.9% (inactive) |  |
| CN1CCN(CC(=O)N2c3ccccc3Sc3cc4ccccc4cc32)CC1 | 5.77% [at 11.4 µM] (inactive) |  |
| C/C(CCN1CCCCc2nc(C)c(C)cc21)=N\O[C@@H](C)CN1CCCc2nc(C)c(C)cc21 | -5.53% [at 11.4 µM] (inactive) |  |
| COC(=O)[C@@]1(Cc2ccc(OC)cc2)[C@H]2c3cc(C(=O)N4CCCC4)n(Cc4ccc(Cl)c(C(F)(F)F)c4)c3C[C@H]2CN1C(=O)c1ccccc1 |  | 20 µM (active) |
| CCN1CCCC1CNC(=O)C(=O)Nc1ccc(OC)cc1 (stereo not given) | 3.7% (inactive) |  |
| O=C(c1ccco1)N1CCC[C@@]2(CCN(Cc3nccs3)C2)C1 | -3.46% (inactive) |  |
| CCN1C(=O)[C@H]2[C@H]3[C@H](O)[C@H](O)C/C(=N/OC[C@@H](O)COCc4ccco4)[C@H]3CC[C@@H]2C1=O | 1.57% [at 11.4 µM] (inactive) |  |
| CS(=O)(=O)Nc1cccc(-c2nc(Nc3ccccc3)c3ccccc3n2)c1 | -28.2% [at 2.29 µM] (inactive) |  |
| CCCn1nc(Oc2nc(NCC)nc(NCC)n2)ccc1=O | -26.2% (inactive) |  |
| Cc1c(NC(=O)Nc2c(Cl)cccc2Cl)c(=O)n(-c2ccccc2)n1C | -2.44% [at 11.4 µM] (inactive) |  |
| O=C1NC(=O)[C@@](Cc2ccccc2)(c2cccnc2)N1 | -6.71% [at 11.4 µM] (inactive) |  |

| Structure (SMILES) | activity, negative = inhibition | AC50 |
| --- | --- | --- |
| CN1CCN(c2nc(-c3ccccc3C(F)(F)F)nc3ccccc23)CC1 | 1.94% [at 2.29 µM] (inactive) |  |
| COc1ccc(OC)c(NC(=O)[C@H]2CC=CC[C@H]2C(=O)O)c1 | -19.2% (inactive) |  |
| CCCCCCCCC(=O)NCc1cc(OC)c(O)cc1I | -13.8% (inactive) |  |
| Cn1c(=O)c2[nH]c(CCCCC(=O)O)nc2n(C)c1=O | -3.07% [at 11.4 µM] (inactive) |  |
| COc1ccc(/C(C#N)=C/c2c(-c3ccc(Cl)cc3)nc3c(C)cccn23)cc1 |  | 5.01 µM (active) |
| COC(=O)[C@H]1C[C@@H]1[C@H](NC(=O)c1cccnc1)c1ccccc1 |  | inactive |
| COc1ccc2c(c1)CCc1sc(NC(=O)c3ccc(C)cc3)nc1-2 |  | 5.01 µM (active) |
| CC(C)=NO[C@@H](C)c1cn([C@H](CO)Cc2ccccc2)nn1 | 16.5% [at 11.4 µM] (inactive) and 5.66% [at 11.4 µM] (inactive) |  |
| CO[C@H]1C[C@@H]2C[C@H](O)C[C@@H](CC(=O)O[C@@H](/C=C\CC(C)C)C[C@@H]3CC[C@H](C)[C@@H](C1)O3)O2 | 1.57% [at 11.4 µM] (inactive) |  |
| O=C(c1cnc(N2CCN(c3ncccn3)CC2)c2ccccc12)N1CCN(c2ccccn2)CC1 |  | 3.55 µM (active) |
| CC[C@H](C)[C@@H]1O[C@]2(CC[C@@H]1C)C[C@H]1C[C@H](CC=C(C)[C@@H](O[C@H]3C[C@H](OC)[C@H](O[C@H]4C[C@H](OC)[C@H](O)[C@H](C)O4)[C@H](C)O3)[C@@H](C)C=CC=C3CO[C@@H]4[C@@H](O)C(C)=C[C@H](C(=O)O1)[C@@]34O)O2 | -17.5% (inactive) |  |
| CCN1CCCCC(=N/O)/C(=N/O)CCCC1 | -7.4% [at 11.4 µM] (inactive) |  |
| O=C1CN=C(Nc2ccccc2)N1Cc1cccs1 |  | 17.8 µM (active) |
| CC(C)CN1CCCC2(CCN(C(=O)c3cccn3C)CC2)C1 | 5.73% (inactive) |  |
| Cn1c(CNS(=O)(=O)c2ccc(Cl)cc2)n[nH]c1=S | -14.4% (inactive) |  |
| c1ccc(-c2ccc(N3CC[C@@]4(CCCNC4)C3)cc2)cc1 | -3.55% (inactive) |  |
| O=C(N/N=C\c1cn(-c2ccccc2)nc1-c1ccccc1)c1ccc2c(c1)OCO2 |  | 3.98 µM (active) |
| O=S(=O)(c1ccccc1)N1CCCC1c1nc2ccccc2s1 (stereo not given) |  | 12.6 µM (active) |
| Cc1nc2cnc(Oc3ccccc3)nc2n(CCc2ccccc2)c1=O | -15.1% (inactive) |  |

— PubChem BioAssay AID1851 (National Center for Advancing Translational Sciences (NCATS), 2009)
